High-throughput results deposited in PubChem BioAssay by several laboratories.
Beta cell apopt – blocks beta cell apoptosis; INS-1E cytokine-induced death, ATP luminescence, 48 h; percent of positive-control rescue, neutral wells zero; protection from apoptosis, % (test concentration not listed); hit rate 0.8% among 300,000;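 active = Every replicate reaches about 75%, or at least half do and their mean reaches it too, limit read from the data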;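 note: 0% = cytokine-treated negative control wells and 100% = positive control rescue; higher means more ATP so stronger rescue from cytokine killing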
697 NFkB inh – lowers PMA/ionomycin-induced NF-kB signal in 697 B cells | hit rate 0.33% among 330,000 | inhibition, % at 4 µM | 697 B-cell NF-kB luciferase reporter, 16 h; in the data active = inhibition above about 35%
Mdm2 MdmX PPI – inhibitors of human Mdm2/MdmX interaction; O15151+Q00987; hit rate 3% among 330,000; inhibition, % at 8 µM; SaOS-2 split-luciferase Mdm2/MdmX complementation, luminescence;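 active = inhibition of at least 50% at 8 µM in the primary screen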
Target sequence (O15151 whole entry, looked up): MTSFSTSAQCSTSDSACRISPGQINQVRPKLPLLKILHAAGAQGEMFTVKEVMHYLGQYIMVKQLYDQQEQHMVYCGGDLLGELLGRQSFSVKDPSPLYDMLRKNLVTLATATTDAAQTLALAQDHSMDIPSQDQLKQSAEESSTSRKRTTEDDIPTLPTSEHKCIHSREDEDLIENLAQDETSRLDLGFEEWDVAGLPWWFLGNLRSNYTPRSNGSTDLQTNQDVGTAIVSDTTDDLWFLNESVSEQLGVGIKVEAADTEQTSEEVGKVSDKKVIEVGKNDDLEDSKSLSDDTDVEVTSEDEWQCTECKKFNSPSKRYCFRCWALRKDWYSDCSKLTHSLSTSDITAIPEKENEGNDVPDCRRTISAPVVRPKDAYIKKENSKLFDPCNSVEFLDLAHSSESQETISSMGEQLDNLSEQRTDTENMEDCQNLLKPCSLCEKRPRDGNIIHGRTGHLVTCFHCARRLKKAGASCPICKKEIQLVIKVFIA
Target sequence (Q00987 whole entry, looked up): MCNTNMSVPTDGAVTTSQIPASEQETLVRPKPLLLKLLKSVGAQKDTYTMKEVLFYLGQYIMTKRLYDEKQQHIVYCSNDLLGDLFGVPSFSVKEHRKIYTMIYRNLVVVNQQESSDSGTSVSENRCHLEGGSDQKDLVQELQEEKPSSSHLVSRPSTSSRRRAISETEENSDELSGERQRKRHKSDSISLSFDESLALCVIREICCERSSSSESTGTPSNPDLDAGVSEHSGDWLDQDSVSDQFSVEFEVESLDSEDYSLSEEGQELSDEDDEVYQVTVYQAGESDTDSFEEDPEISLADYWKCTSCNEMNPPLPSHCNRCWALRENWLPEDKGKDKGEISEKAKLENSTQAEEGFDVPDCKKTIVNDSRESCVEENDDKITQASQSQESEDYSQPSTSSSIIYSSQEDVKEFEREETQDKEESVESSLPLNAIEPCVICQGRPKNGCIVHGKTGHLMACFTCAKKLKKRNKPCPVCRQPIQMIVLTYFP
Gli-Sufu antag – antagonists of Gli-Sufu signaling; hit rate 0.74% among 340,000; inhibition, % at 5 µM; Sufu-KO-LIGHT fibroblasts, Gli luciferase reporter luminescence;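 active = inhibition above about 55%, limit read from the data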;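 note: 0% = DMSO-treated cells and 100% = wells with medium but no cells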
Jurkat NFkB inh – lowers PMA/ionomycin-induced NF-kB signal in Jurkat cells | PMA/ionomycin-induced NF-kB luciferase reporter, luminescence | inhibition, % at 4 µM | hit rate 0.53% among 330,000; in the data active = inhibition above about 50%
Mdm2 MdmX conf – confirmation of human Mdm2/MdmX interaction inhibitors. shares compounds with Mdm2 MdmX PPI. Mdm2-MdmX binding, luminescent assay. inhibition, % at 8 µM. hit rate 55% among 10,000. AID 489028; in the data active = inhibition above about 40%
Full FLuc ctr – full-length luciferase inhibition in Mdm2/MdmX counter-screen. shares compounds with Mdm2 MdmX PPI. SaOS-2 full-length luciferase counterscreen, luminescence. inhibition, % at 8 µM. hit rate 77% among 6,200. AID 504607;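 active = mean inhibition at 8 µM reaching about 37%, which flags the compound as non-specific, limit read from the data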;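 note: p53-null SaOS-2 cells with luciferase driven by a doxycycline-inducible promoter; compound on cells about two nights before reading with doxycycline added after day one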
* hit, by the source's call. Rows were chosen to be rich in hits. Some 4% of all compounds tested hit in one or more screens of this group.

Screening CCCCC(=O)NC(c1ccccc1Cl)c1ccc2cccnc2c1O (centres undefined) returned Beta cell apopt 106*, 697 NFkB inh -26, Mdm2 MdmX PPI 80*, Gli-Sufu antag 86*, Jurkat NFkB inh 41, Mdm2 MdmX conf 90* and Full FLuc ctr 22.
`COc1cc(C(=O)NCc2nnc(SCC(=O)Nc3ccc4c(c3)OCO4)o2)cc(OC)c1OC` gave Beta cell apopt 0, 697 NFkB inh 1, Mdm2 MdmX PPI -19, Gli-Sufu antag -10 and Jurkat NFkB inh 5.
`Cc1ccc(-n2c(C)cc(C3N=C(N)Nc4nc5ccccc5n43)c2C)c(C)c1` (centres undefined) gave Beta cell apopt 14, 697 NFkB inh 8, Mdm2 MdmX PPI 72*, Gli-Sufu antag 4, Jurkat NFkB inh 8 and Mdm2 MdmX conf 28.
Screening COc1cc(C(=O)Nc2ccc3c(c2)N(C(=O)CCN(C)C)c2ccccc2CC3)cc(OC)c1OC returned Beta cell apopt 1, 697 NFkB inh 30, Mdm2 MdmX PPI 61*, Gli-Sufu antag 29, Jurkat NFkB inh 3, Mdm2 MdmX conf 41* and Full FLuc ctr 100*.
For CCC(C)N1CCNCC1 (centres undefined) the results were Beta cell apopt -4, 697 NFkB inh -4, Mdm2 MdmX PPI 7, Gli-Sufu antag -7 and Jurkat NFkB inh 2.
For Cc1ccc(S(=O)(=O)/N=C2\C=C(NS(=O)(=O)c3ccccc3)C(=O)c3ccccc32)c(C)c1 the results were Gli-Sufu antag 1.
For CCOC(=O)c1c(C)[nH]c(C(=O)OCC(=O)Nc2ccc(Cl)cn2)c1C the results were Beta cell apopt -2, 697 NFkB inh 8, Mdm2 MdmX PPI 14, Gli-Sufu antag 1 and Jurkat NFkB inh 17.
Screening CCOC(=O)Cn1c(S(=O)(=O)Cc2ccc(F)cc2)nc(-c2ccccc2)c1-c1ccccc1 returned Beta cell apopt 3, 697 NFkB inh -96, Mdm2 MdmX PPI 79*, Gli-Sufu antag 11, Jurkat NFkB inh -23, Mdm2 MdmX conf 56* and Full FLuc ctr 63*.
CC(=O)c1ccc(OCCCC(=O)N(CCC2=CCCCC2)c2c(N)n(Cc3ccccc3)c(=O)[nH]c2=O)cc1 was read as Beta cell apopt 12, 697 NFkB inh 29, Mdm2 MdmX PPI -2, Gli-Sufu antag 7 and Jurkat NFkB inh 11.
For COc1ccccc1-c1cc(C(=O)N/N=C/c2ccc(C)s2)c2ccccc2n1 the results were Beta cell apopt 8, 697 NFkB inh -69, Mdm2 MdmX PPI 71*, Gli-Sufu antag -15, Jurkat NFkB inh 6 and Mdm2 MdmX conf 5.
Screening CC(=O)Nc1cccc(/C(C)=N/NS(=O)(=O)c2ccc(C)cc2)c1 returned 697 NFkB inh 1, Mdm2 MdmX PPI -17, Gli-Sufu antag -2 and Jurkat NFkB inh -19.
Screening CO/N=C/C(=N\Nc1cc(OC)cc(OC)c1)C(=O)c1ccccc1 returned Beta cell apopt 7, 697 NFkB inh 0, Mdm2 MdmX PPI 9, Gli-Sufu antag -2 and Jurkat NFkB inh -6.
For COc1ccc(-c2oc3ncnc(NCCN4CCOCC4)c3c2-c2ccc(OC)cc2)cc1 the results were Beta cell apopt 41, 697 NFkB inh -52, Mdm2 MdmX PPI 80*, Gli-Sufu antag 16, Jurkat NFkB inh -11 and Mdm2 MdmX conf 37.
Screening O=[N+]([O-])c1cc(S(=O)(=O)NCCN2CCOCC2)ccc1Sc1nnnn1-c1ccccc1 returned Beta cell apopt -15, 697 NFkB inh -17, Mdm2 MdmX PPI 66*, Gli-Sufu antag 15, Jurkat NFkB inh 18, Mdm2 MdmX conf 50* and Full FLuc ctr 20.
CCCCNC(=O)C(C)N(CCN(C)C)C(=O)CCCN1C(=O)NC(c2ccc([N+](=O)[O-])cc2)C(C(=O)OCc2ccccc2)=C1C (centres undefined) was read as 697 NFkB inh 15, Mdm2 MdmX PPI 68*, Gli-Sufu antag -11 and Mdm2 MdmX conf 23.
For CCC(=O)c1ccc(OCC(=O)OCC(=O)N2c3ccccc3CC2C)cc1 (centres undefined) the results were Beta cell apopt -5, 697 NFkB inh -12, Mdm2 MdmX PPI 4, Gli-Sufu antag -4 and Jurkat NFkB inh 0.
For Cc1ccc(-n2ncc3c(N4CCCC(C)C4)ncnc32)c(C)c1 (centres undefined) the results were Beta cell apopt 17, 697 NFkB inh -145, Mdm2 MdmX PPI -149, Gli-Sufu antag -77 and Jurkat NFkB inh -107.
Screening CC(=O)c1sc(NC(=O)C2(F)C(F)(F)C(F)(F)C(F)(F)C(F)(F)C2(F)F)nc1C returned Beta cell apopt 109*, 697 NFkB inh 11, Mdm2 MdmX PPI 93*, Gli-Sufu antag 75*, Jurkat NFkB inh -23, Mdm2 MdmX conf 85* and Full FLuc ctr 29.
O=C(OCC(=O)N1CCCc2ccccc21)c1cc(S(=O)(=O)N2CCOCC2)ccc1O was read as Beta cell apopt -3, 697 NFkB inh 19, Mdm2 MdmX PPI -8, Gli-Sufu antag -2 and Jurkat NFkB inh -7.
Screening COC(=O)C1=C(C(=O)OC)[C@@H]2N(C)c3ccccc3[C@@]23C[C@@H](C(=O)OC)N(C(=O)c2cccs2)C3=N1 returned Beta cell apopt -7, 697 NFkB inh 6, Mdm2 MdmX PPI 24, Gli-Sufu antag -8 and Jurkat NFkB inh 16.
COc1cc(/C=C2/SC(=S)NC2=O)ccc1OS(=O)(=O)c1ccc(C)cc1 was read as Beta cell apopt 39, 697 NFkB inh -16, Mdm2 MdmX PPI 36, Gli-Sufu antag -2 and Jurkat NFkB inh 9.
CC(C)C[C@H](NC(=O)c1nc[nH]c1C(=O)N[C@@H](CCCCNC(=O)OC(C)(C)C)C(=O)OC(C)(C)C)C(=O)OC(C)(C)C was read as Beta cell apopt 27, 697 NFkB inh 9, Mdm2 MdmX PPI 73*, Gli-Sufu antag 18, Jurkat NFkB inh 19 and Mdm2 MdmX conf -17.
COc1ccc(CNC(=O)CN2C(=O)NC(C)(c3cccc4ccccc34)C2=O)cc1OC (centres undefined) was read as Beta cell apopt -1, 697 NFkB inh -8, Mdm2 MdmX PPI 6, Gli-Sufu antag -5 and Jurkat NFkB inh 5.
`CCc1ccccc1NC(=S)N(CCCN(C)C)Cc1cc2cc3c(cc2[nH]c1=O)OCO3` gave Beta cell apopt -2, 697 NFkB inh -10, Mdm2 MdmX PPI 27, Gli-Sufu antag 22 and Jurkat NFkB inh -21.
Screening COc1cc2c(cc1OC)-c1cc(Nc3ccc4c(c3)OCCO4)nc(=O)n1CC2 returned Beta cell apopt 21, 697 NFkB inh -12, Mdm2 MdmX PPI 68*, Gli-Sufu antag 34, Jurkat NFkB inh 11, Mdm2 MdmX conf 45* and Full FLuc ctr 52*.
For CC1=CCC[C@H]2[C@H](C1)C(=O)C[C@@H](C)[C@]2(C)CC/C(=C/CO)CO the results were 697 NFkB inh -3, Mdm2 MdmX PPI 14, Gli-Sufu antag 4 and Jurkat NFkB inh 2.
Screening COC(=O)c1cn[nH]c1NC(=S)Nc1ccccc1C returned 697 NFkB inh -54, Mdm2 MdmX PPI -8, Gli-Sufu antag -47 and Jurkat NFkB inh 8.
